Assay results: PubChem BioAssay AID504411 (The Scripps Research Institute Molecular Screening Center, 2011)
The whole screen tested about 340,000 compounds, of which about 200 (0.059%) were called active. No stated cut-off is given here; in the data, active means inhibition above about 34%; inactive means the rest. Only a selection was taken, and actives are over-represented in it overall.

The compounds below were run against Diacylglycerol lipase-beta (Homo sapiens) (UniProt Q8NCG7) (assay: DAGLB lipase inhibitors, primary screen, biochemical, fluorescence, HTS (AID 504411;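 further: 0% = enzyme with vehicle and 100% = wells lacking enzyme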)). Details: HEK293T DAGLB membrane lysate, EnzChek fluorogenic substrate; at 5.17 µM; active compounds read high.
Sequence of Diacylglycerol lipase-beta (Homo sapiens) (Q8NCG7 whole entry, looked up): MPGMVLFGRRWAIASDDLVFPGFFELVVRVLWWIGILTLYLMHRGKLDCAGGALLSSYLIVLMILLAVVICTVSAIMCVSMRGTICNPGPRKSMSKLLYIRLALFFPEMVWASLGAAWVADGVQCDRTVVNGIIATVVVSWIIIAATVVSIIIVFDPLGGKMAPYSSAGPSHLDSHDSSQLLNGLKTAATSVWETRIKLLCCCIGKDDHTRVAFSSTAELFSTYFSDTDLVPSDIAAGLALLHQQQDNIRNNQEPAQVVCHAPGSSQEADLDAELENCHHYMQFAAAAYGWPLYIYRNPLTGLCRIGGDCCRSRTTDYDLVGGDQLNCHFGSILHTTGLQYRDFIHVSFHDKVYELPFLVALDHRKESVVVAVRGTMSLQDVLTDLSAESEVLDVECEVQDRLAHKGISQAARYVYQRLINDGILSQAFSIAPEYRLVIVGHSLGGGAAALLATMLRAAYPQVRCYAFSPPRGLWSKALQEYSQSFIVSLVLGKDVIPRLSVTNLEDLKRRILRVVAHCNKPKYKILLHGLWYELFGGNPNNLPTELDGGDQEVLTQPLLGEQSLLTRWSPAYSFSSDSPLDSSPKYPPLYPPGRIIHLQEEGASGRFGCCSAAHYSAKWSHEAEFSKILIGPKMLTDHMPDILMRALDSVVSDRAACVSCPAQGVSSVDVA

Row | Compound | inhibition
1 | COc1cc(C2C(C(=O)c3sc(C)nc3C)=C(O)C(=O)N2CCN(C)C)cc(OC)c1OC (configuration not stated) | 0.65% (inactive)
2 | Cc1ccc(OC(=O)c2c(C)nn(-c3ccccc3)c2C)cc1 | -9.87% (inactive)
3 | CCOCCCNC(=O)c1cc2c(=O)n3ccccc3nc2s1 | 1.17% (inactive)
4 | COc1ccc(S(=O)(=O)N/N=C\c2ccc(OC)c(COc3ccc(C)cc3[N+](=O)[O-])c2)cc1 | -2.91% (inactive)
5 | CN1CCC(=NNC(=O)CN(c2cccc(Cl)c2)S(C)(=O)=O)CC1 | -3.34% (inactive)
6 | C=CCNC(=S)N1CCN(CCN=Cc2c(C)[nH]n(-c3ccc([N+](=O)[O-])cc3)c2=O)CC1 | 1.77% (inactive)
7 | Cc1sc(NC(=O)C2C3CCC(O3)C2C(=O)O)c(C(=O)OC(C)C)c1-c1ccc(Cl)cc1 (configuration not stated) | 6.11% (inactive)
8 | Cc1oc2cc([N+](=O)[O-])c(O)c([N+](=O)[O-])c2c1C(=O)c1ccc(Br)cc1 | 44% (active)
9 | Cc1nn(C)c(C)c1CN(C(=O)CCc1nnc(Cc2c[nH]c3ccccc23)o1)C(C)C | 1.36% (inactive)
10 | Cc1c(C(=O)NCC(c2ccco2)N2CCCC2)oc2ccc(Cl)cc12 (configuration not stated) | -3.86% (inactive)
11 | Cc1ccc(-c2cc(C(F)(F)F)n3ncc(C(=O)N4CCCCC4c4cccnc4)c3n2)cc1 (configuration not stated) | 0.87% (inactive)
12 | Cc1ccc(OCCCCN2CCCCC2)c(Br)c1 | 1.62% (inactive)
13 | O=C(NCc1ccc2c(c1)OCO2)C(=O)NCC1OCCN1S(=O)(=O)c1ccc(F)cc1 (configuration not stated) | 1.47% (inactive)
14 | COc1ccc(OC)c(NC(=O)c2cccc(S(=O)(=O)N3CCN(C(C)=O)CC3)c2)c1 | -0.51% (inactive)
15 | CCOc1ccccc1OCCCNCc1ccccc1 | -2.73% (inactive)
16 | COCc1ccc(C(=O)N2CCc3c([nH]c4ccccc34)C2c2ccccn2)s1 (configuration not stated) | 2.71% (inactive)
17 | CC(C)c1ccc2c(c1)c(SC(C)(C)C)c(CC(C)(C)C(=O)O)n2Cc1ccc(Cl)cc1 | 1.23% (inactive)
18 | O=C(NCCCN1CCOCC1)c1cnn2c(-c3ccccc3)cc(-c3ccccc3)nc12 | 1.48% (inactive)
19 | CCn1c(SCC(=O)N2CCCC2=O)nc2ccccc21 | -0.5% (inactive)

Row | Compound | inhibition
20 | CN(C)c1ccc(NC(=O)CN2C3CCCC2CC(NC(=O)c2ccccc2)C3)cc1 (configuration not stated) | 0.94% (inactive)
21 | O=C1C=C(NCCNc2c(F)c(F)c(CO)c(F)c2F)CCC1 | 0.21% (inactive)
22 | CN(c1ccc(OCC(=O)OCC(=O)Nc2cccc([N+](=O)[O-])c2)cc1)S(=O)(=O)c1ccc(F)cc1 | -2.67% (inactive)
23 | CCCCn1c(N)c(N(CC(C)C)C(=O)C2CSC3(C)CCC(=O)N23)c(=O)[nH]c1=O (configuration not stated) | 0.2% (inactive)
24 | CN(c1ccccn1)c1ncnc2[nH]ncc12 | 0.01% (inactive)
25 | CCOc1ccc(Br)cc1S(=O)(=O)Nc1cccc(S(=O)(=O)N(CC)CC)c1 | -0.11% (inactive)
26 | Cc1ccc(/C=N/NC(=O)C(NC(=O)c2ccccc2)c2n[nH]c(=O)c3ccccc23)cc1 (configuration not stated) | 34.8% (active)
27 | CCc1cccc(C)c1NS(=O)(=O)c1c(C)nc2sccn2c1=O | -0.01% (inactive)
28 | CC(=O)c1c(C)[nH]c(C(=O)CN2C(=O)NC(C)(C)C2=O)c1C | 2.12% (inactive)
29 | COc1ccccc1NS(=O)(=O)c1ccc(C(=O)N2CCN(c3ccccc3O)CC2)cc1 | 3.47% (inactive)
30 | C[C@H](CO)N1C[C@H](C)[C@@H](CN(C)C(=O)NC2CCCCC2)Oc2ccc(NC(=O)c3ccncc3)cc2C1=O | -0.14% (inactive)
31 | Cc1ccc(CC(=O)N(C)CC(=O)N(CC(C)C)c2c(N)n(CC(C)C)c(=O)[nH]c2=O)cc1C | 1.88% (inactive)
32 | Cc1ccc(-c2nn(C(C)(C)C)c3ncnc(N)c23)cc1 | -2.33% (inactive)
33 | O=c1[nH]c(=O)n(Cc2ccco2)c2c1C(C(F)(F)F)(C(F)(F)F)N=C(c1ccco1)N2 | -0.13% (inactive)
34 | CCOC(=O)C1CCN(C(=O)Nc2ccc(C)c(Cl)c2)CC1 | 0.52% (inactive)
35 | CC(CC(=O)N1CCN(c2ccccc2)CC1)S(=O)(=O)c1ccc2c(c1)NC(=O)CS2 (configuration not stated) | 1.53% (inactive)
36 | CCCCCCn1c(=O)n2n(c1=O)C[C@]1(OC(=O)NCc3ccc(OC)c(OC)c3)CN(S(=O)(=O)c3ccc(C)cc3)C[C@]1(O)C2 | 1.56% (inactive)
37 | COCCCN1C(=O)C(CC(=O)NCc2cccs2)CC(C(=O)N2CCOCC2)=C1C (configuration not stated) | -1.14% (inactive)
38 | O=c1[nH]c2c(c(=O)n1-c1ccccc1)CCO2 | 0.85% (inactive)

Row | Compound | inhibition
39 | O=C(NNc1c2ccccc2nc2ccccc12)c1cc2ccccc2cc1O | 64% (active)
40 | O=C(O)CC(c1ccccc1F)N1Cc2ccccc2C1=O (configuration not stated) | 1.06% (inactive)
41 | O=C(NNC(=O)c1ccccc1O)c1ccccc1O | 3.19% (inactive)
42 | Cc1ccccc1OCCC(=O)Nc1c(C)n(C)n(-c2ccccc2)c1=O | -2.86% (inactive)
43 | O=S1(=O)CCO[C@H]2Cc3ccccc3[C@H]2N1Cc1ccccc1 | -1.47% (inactive)
44 | O=c1c2ccccc2nc2n1C(CSCc1cccc(C(F)(F)F)c1)CS2 (configuration not stated) | -3.32% (inactive)
45 | Cc1ccc(/C=N/NC(=O)COc2ccccc2-c2ccccc2)cc1 | -8.44% (inactive)
46 | CCCN1C(=O)C(NS(=O)(=O)c2ccc(N)cc2)(C(F)(F)F)C(C(=O)OC)=C1C (configuration not stated) | 0.93% (inactive)
47 | COc1ccc(CNC(=O)c2ccc3oc(C(C)C)nc3c2)cc1 | -2.02% (inactive)
48 | O=C(Nc1cccc(Cl)c1)C1CCCN(c2cnccn2)C1 (configuration not stated) | -0.35% (inactive)
49 | Nc1ccc(OCC(O)C[n+]2ccc(CCS(=O)(=O)[O-])cc2)cc1 (configuration not stated) | 0.26% (inactive)
50 | COc1cccc(N(C(=O)CNC(=O)c2ccco2)C(C(=O)NC2CCCCC2)c2cccnc2)c1 (configuration not stated) | -2.11% (inactive)
51 | Cc1ccnc(NC(=O)C2CCN(S(=O)(=O)c3c(C)c(C)cc(C)c3C)CC2)c1 | -5.56% (inactive)
52 | C=CCn1nc(-c2ccccc2)c2c(C)onc2c1=O | -0.48% (inactive)
53 | COC(=O)c1cccc(NS(C)(=O)=O)c1 | -0.97% (inactive)
54 | O=C(Cn1ncc2c3ccccc3n(Cc3ccccc3)c2c1=O)NCCCN1CCOCC1 | -2.32% (inactive)
55 | CS(=O)(=O)N1CCCC(C(=O)Nc2ccccc2C(F)(F)F)C1 (configuration not stated) | -1.81% (inactive)
56 | CCc1c(C)sc(NC(=O)OC)c1C(=O)N1CCOCC1 | -2.33% (inactive)
57 | COc1ccccc1C1CCN(C(=S)Nc2ccc(Br)cc2)CC1 | 23.2% (inactive)
